Consider 92 compounds from PubChem BioAssay AID2280 (The Scripps Research Institute Molecular Screening Center, 2010).

“And” between values parts separate entries of the source, which are not always exact repeats. Identical values can stand only once. Hit rate of the full screen: of about 320,000 compounds, about 1,400 (0.44%) were called active.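 Rule for the calls: active = percent inhibition above a per-plate cutoff, the plate mean of test compounds plus 3 SD (cut at about 30% in these data); inactive = the rest.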 The list comes from a sample in which actives are over-represented; it also holds similar structures and randomly drawn compounds. Where a structure was tested more than once in an assay, its records may differ in their call.

In general, inhibition refers to the drop in the measured response relative to a control, in per cent.

The target of this assay is Female germline-specific tumor suppressor gld-1 (Caenorhabditis elegans) (UniProt Q17339). The experiment in a line: GLD-1/TGE RNA complex disruptors, primary screen, biochemical, fluorescence polarization (AID 2280).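 Note: 0% = DMSO wells with GLD-1 and probe and 100% = wells lacking GLD-1.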 The following applies: purified GLD-1 + fluorescein TGE RNA, at 5.96 µM, stronger effect = higher value. A general note: Polarisation of emitted light reports the rotation of a fluorescent probe.
Female germline-specific tumor suppressor gld-1 (Caenorhabditis elegans), sequence (Q17339 whole entry, looked up): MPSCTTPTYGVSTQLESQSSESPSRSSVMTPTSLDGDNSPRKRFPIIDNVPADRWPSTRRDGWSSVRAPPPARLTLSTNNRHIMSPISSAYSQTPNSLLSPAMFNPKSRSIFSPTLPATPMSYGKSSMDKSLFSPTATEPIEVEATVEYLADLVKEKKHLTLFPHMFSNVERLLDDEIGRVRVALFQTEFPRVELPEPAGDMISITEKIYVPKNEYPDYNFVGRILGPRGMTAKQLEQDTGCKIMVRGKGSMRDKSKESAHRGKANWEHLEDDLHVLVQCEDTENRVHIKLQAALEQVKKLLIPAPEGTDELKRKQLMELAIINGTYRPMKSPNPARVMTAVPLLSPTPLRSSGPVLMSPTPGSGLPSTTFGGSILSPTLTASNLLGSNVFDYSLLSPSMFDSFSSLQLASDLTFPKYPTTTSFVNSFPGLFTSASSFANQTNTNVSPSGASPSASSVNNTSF
In the case of `Cc1nn(Cc2ccccc2)c(C)c1CNC(=O)c1ccc(F)c(S(=O)(=O)N2CCOCC2)c1`, the inhibition was 103% (active). The figure for `COC(=O)c1ccc(CNC(=O)C2CCC(=O)N(Cc3ccccn3)C2)cc1` (configuration not stated) is 0.64% (inactive).

`O=C1CCC(=O)N(c2ccccc2)N1`: the inhibition was 3.62% (inactive). The figure for `CC(C)N(C(=O)COC(=O)c1ccccc1C(=O)N1CCN(c2ccc(F)cc2)CC1)C(C)C` is 6.66% (inactive). Regarding `COc1ccccc1-n1c(SCC(=O)Nc2cccc(C(=O)O)c2)nnc1-c1ccccc1O`, the inhibition was 6.18% (inactive). `CCC(C)[C@H](NC(=O)N1CCn2c1nc1ccccc12)C(=O)NCc1ccc(OC)cc1` (some centres not stated): the inhibition is 12.5% (inactive). Take `COc1ccc(-c2nc(CS(=O)CC(=O)NCc3ccccn3)c(C)o2)cc1` (configuration not stated): the inhibition was 81.7% (active).

As to `CNS(=O)(=O)c1ccc(NC(=O)C2CC(=O)N(c3ccc(Cl)cc3)C2)cc1` (configuration not stated), the inhibition was 1.34% (inactive). For `CC[C@]1(O)CC2CN(CCc3c([nH]c4ccccc34)[C@@](C(=O)OC)(c3cc4c(cc3OC)N(C=O)[C@H]3[C@@](O)(C(=O)OC)[C@H](OC(C)=O)[C@]5(CC)C=CCN6CC[C@]43[C@@H]65)C2)C1` (some centres not stated), the inhibition was 8% (inactive). The figure for `COc1ccc(Nc2cc(Cl)ccc2C(=O)O)cn1` is 66.1% (active); for `N/C(=N\OC(=O)CCn1cccc(C(F)(F)F)c1=O)c1ccc(OC(F)(F)F)cc1` it is -1.66% (inactive); for `O=c1cc(CO)oc(C(Nc2cccc([N+](=O)[O-])c2)c2ccccn2)c1O` (configuration not stated) it is 25.3% (inactive). The figure for `COC/C=C/C1=CC2=CC(=O)C(C)(OC(=O)CCC(=O)OC)C(=O)C2=CO1` (configuration not stated) is 46.7% (active). Next, `CC(C)c1ccc(C2C(C(=O)c3ccco3)=C(O)C(=O)N2CC2CCCO2)cc1` (configuration not stated): 4.96% (inactive).

Turning to `COC1=C(N2CCOCC2)C(=O)c2ccccc2C1=O`, the inhibition was 5.26% (inactive).

Take `CCOC(=O)N1CCN(Cc2nnc(-c3ccccc3Cl)o2)CC1`: the inhibition is -10.5% (inactive). For the compound `COc1cc2c(C(=O)N3CCN(C)CC3)c(CSc3ccccc3)n(C)c2cc1Br`, the inhibition is 0.62% (inactive). The figure for `COC(=O)c1sc(NC(=S)NC(=O)c2ccc(C)cc2)nc1C` is 60.9% (active); for `CCN1CCC2(CCN(Cc3cn[nH]c3-c3ccc(OC)c(F)c3)C2)C1` (configuration not stated) it is 6.39% (inactive); for `COc1cc(NC(=O)COC(=O)c2ccc([N+](=O)[O-])s2)cc(OC)c1OC` it is 4.4% (inactive). Next, `O=C(c1cc(COc2ccc(F)cc2F)on1)N1CCOCC1`: -0.95% (inactive); `COc1ccc(CCNS(=O)(=O)c2cc3c(cc2C)NC(=O)CO3)cc1OC`: 5.55% (inactive). The figure for `Cc1cccc(N=Nc2c(O)[nH]c3ccc(F)cc23)c1` is 67.5% (active).

For the compound `O=C1CN(C(=O)COC(=O)c2cnc(Cl)c(Cl)c2)c2ccccc2N1`, the inhibition is 6.14% (inactive). Next, `Cc1ccc(CNC(=O)CC(NC(=O)c2ccccc2)c2ccccc2)cc1` (configuration not stated): 6.67% (inactive); `Cc1ccc(C(=O)NCC(=O)OCC(=O)Nc2cccc(S(=O)(=O)N3CCCC3)c2)cc1C`: 7.23% (inactive). The figure for `Cc1ccc(CNC(=O)c2cccc3c2C(=O)c2ccc(N4CCC(C)CC4)cc2S3(=O)=O)cc1` is 124% (active); for `Cc1sc2ncnc(SCC(=O)Nc3ccc(CN4CCCC4)cc3)c2c1C` it is -0.9% (inactive).

As to `COc1cc2c(-c3ccc4c(c3)OCO4)c(-c3ccsc3)oc(=O)c2cc1OC`, the inhibition is 0.87% (inactive).

With `O=C(COC(=O)c1ccc(F)cc1)Nc1ccc2c(c1)OCO2`, the inhibition was 0.03% (inactive). Regarding `CC(NC(=O)CSc1nc2c(cc1C#N)CN(C)CC2)c1ccccc1` (configuration not stated), the inhibition was 35.9% (active). On to `COc1ccc(C2=CC(c3cccc(OC)c3)n3nnnc3N2)cc1` (configuration not stated), for which the inhibition is 14.6% (inactive). Next, `O=[N+]([O-])c1ccc(F)cc1Oc1nc(-c2cccnc2)nc2ccccc12`: -1.37% (inactive). The figure for `Cc1cccc(-n2ncc3c(=O)[nH]c(SCC(=O)Nc4cc(C)on4)nc32)c1` is 2.41% (inactive); for `CCCn1c(C2CCCN2c2nc(-c3ccc(OC)cc3)cs2)nc2ccccc21` (configuration not stated) it is 9.35% (inactive); for `Cc1ccc(S(=O)(=O)N2CCC3(CC2)OCCO3)c(C)c1` it is -2.29% (inactive). Next, `Cc1c(CN2CCCCC2)c(O)n(CCO)c(=O)c1C#N`: 7.69% (inactive); `COc1cc(C(=O)NCc2ccc3c(c2)cc(C)n3C)cc(OC)c1OC`: 34.8% (active).

In the case of `CCOC(=O)N1CCN(c2cc(C)c([N+](=O)[O-])cc2F)CC1`, the inhibition is -3.69% (inactive). Next, `COc1ccc(Cl)cc1NC(=O)C(C)N1CCc2ccccc21` (configuration not stated): -0.08% (inactive). The figure for `C=CCOc1cccc(C2C(C(=O)c3ccc(C)o3)=C(O)C(=O)N2c2nnc(C)s2)c1` (configuration not stated) is 91.3% (active); for `Cc1cccc(OCC(=O)NCC(=O)N/N=C/c2ccc(N(C)C)cc2)c1` it is 1.86% (inactive); for `COC(=O)CCCC1=CC2=CC(=O)C(C)(OC(=O)c3cccs3)C(=O)C2=CN1CC(C)C` (configuration not stated) it is 5.88% (inactive).

In the case of `COC(=O)C1=C(NC(=O)C(C)(C)C)CCS1`, the inhibition is 5.48% (inactive). With `COC(=O)[C@H]1[C@H]2C[C@H]3c4[nH]c5ccccc5c4CCN3C[C@@H]2CC[C@@H]1O`, the inhibition was 8.5% (inactive) and 48.8% (active). Next, `COc1ccccc1C(=O)N(C1=NC(C)CS1)c1ccc(Cl)cc1` (configuration not stated): 5.47% (inactive); `O=C(NCC(c1cccs1)N1CCOCC1)c1cc(Cl)ccc1[N+](=O)[O-]` (configuration not stated): 1.88% (inactive); `Cc1ccc(NC(=O)c2ccc(Cl)nc2)cc1S(=O)(=O)N1CCOCC1`: -0.28% (inactive).

In the case of `CCCN(CC(=O)Nc1ccccc1OC)C(=O)CCC(=O)c1ccc(F)cc1`, the inhibition is 54.8% (active). Next, `N#C[C@]1(S(=O)(=O)c2ccccc2)C[C@@H]2ON=C(c3cccc(Br)c3)[C@@H]2C1`: -1.68% (inactive). Next, `O=C(COC(=O)c1cccc(Br)c1)Nc1cccc2c1C(=O)c1ccccc1C2=O`: 7.63% (inactive); `O=C(Nc1ccccc1)N1CCN(C(=O)Nc2ccccc2)CC1`: 3.08% (inactive); `Cc1cc(=O)oc2cc(OCC3CC(c4ccccc4Cl)=NO3)ccc12` (configuration not stated): 4.3% (inactive). Next, `Oc1[nH]c2ccc(Br)cc2c1N=Nc1nn[nH]n1`: 9.48% (inactive); `CC(=O)Nc1nc2ccccc2n1Cc1ccc(C)cc1`: 0.42% (inactive); `CCOCCOCCC(C(=O)O)P(=O)(c1ccccc1)c1ccccc1` (configuration not stated): 6.44% (inactive). For the compound `CC1CCN(C(=O)Cn2nnnc2CN2CCOCC2)CC1`, the inhibition is 0.79% (inactive). On to `COC(=O)c1sc(-c2ccc(C(C)(C)C)cc2)cc1NC(=O)/C=C/C(=O)O`, for which the inhibition is -0.27% (inactive). The figure for `C[n+]1ccc(/C=C/c2c[nH]c3ccccc23)cc1` is 55.5% (active); for `COc1ccc(/C=C/C(=O)c2cc(Br)ccc(=O)c2O)cc1` it is -9.08% (inactive); for `COc1ccc(C(=O)CN2C(=O)NC3(CCc4ccccc43)C2=O)c(OC)c1` (configuration not stated) it is 0.18% (inactive). Take `COC(=O)C1CCN(C(=O)c2cc(=O)[nH]c3ccccc23)CC1`: the inhibition was 4.47% (inactive). Next, `C[C@H]1CN([C@@H](C)CO)C(=O)Cc2cc(NS(C)(=O)=O)ccc2O[C@@H]1CN(C)CC1CC1`: 0.15% (inactive); `NC(=O)c1ccc(-c2csnn2)cc1`: -0.25% (inactive). Next, `O=C(OCC1O[C@@H](OC(=O)c2cc(O)c(O)c(O)c2)[C@@H](OC(=O)c2cc(O)c(O)c(O)c2)[C@@H](OC(=O)c2cc(O)c(O)c(O)c2)[C@@H]1OC(=O)c1cc(O)c(O)c(O)c1)c1cc(O)c(O)c(O)c1` (some centres not stated): 34.6% (active). The figure for `COc1ccccc1C(=O)NCCC(=O)NCC(c1ccco1)N1CCCCC1` (configuration not stated) is 3.67% (inactive); for `O=C1NCCn2nc3ccccc3c21` it is -0.55% (inactive).

Consider `COC(=O)c1cn(C)c2ccc(S(=O)(=O)N3CC(C)CC(C)C3)cc2c1=O` (configuration not stated), for which the inhibition was 3.86% (inactive). The figure for `COC(=O)CN1C(=O)N/C(=C/c2ccc(OC)c(C)c2OC)C1=O` is 9.69% (inactive); for `O=S(=O)(c1ccc(-c2ccno2)s1)N1CCCCC1` it is 0.96% (inactive); for `COc1ccc(Cc2nnc(N/N=C/c3ccccc3O)[nH]c2=O)cc1OC` it is 2.1% (inactive).

As for `Cc1ccc(-c2nnc(Nc3ccc(C(=O)N(C)C)cc3)c3ccccc23)cc1S(N)(=O)=O`, the inhibition is 6.66% (inactive). Next, `COc1cccc(NC(=O)C(=O)c2cn(CC(=O)N3CCOCC3)c3ccccc23)c1`: 9.65% (inactive); `O=C(c1cc(=O)c2ccccc2o1)N1CCN(c2ccccc2)CC1`: -3.54% (inactive). Next, `CC[N+](C)(CC)CCC[n+]1c(-c2ccccc2)c2cc(N)ccc2c2ccc(N)cc21`: 62.4% (active). Next, `O=C(CN1CCN(Cc2ccc(F)cc2Cl)C1=O)NCc1cccs1`: 5.83% (inactive); `CC(=O)c1c(C)[nH]c(C(=O)CN2C(=O)NC(C)(C)C2=O)c1C`: 1.35% (inactive).

As to `CCCCC1=CC2=CC(=O)C(C)(OC(=O)CC)C(=O)C2=CN1CCCOC(C)C` (configuration not stated), the inhibition is 22.9% (inactive). In the case of `CC1OC2C(OC1C)N(S(C)(=O)=O)CCN2S(C)(=O)=O` (configuration not stated), the inhibition was 3.56% (inactive). Next, `COc1ccc(N2CC(C(=O)NCCN3C(=O)S/C(=C\c4cccnc4)C3=O)CC2=O)c(OC)c1` (configuration not stated): 118% (active); `O=C(C1=C(O)C(=O)N(CCOCCO)C1c1ccccn1)c1cccs1` (configuration not stated): 5.95% (inactive). The figure for `CCOC(=O)CN(C)S(=O)(=O)c1ccc(-c2cc(C(=O)OC)sc2C(F)(F)F)cc1` is 9.97% (inactive); for `NS(=O)(=O)c1ccc(N=Nc2c(O)[nH]c3ccc(Br)cc23)cc1` it is 15.6% (inactive). In the case of `COc1ccc(C(=O)NCCNc2ccc([N+](=O)[O-])cn2)cc1`, the inhibition is 9.44% (inactive). In the case of `O=C(NCc1cccs1)C(=O)NCC1OCCCN1S(=O)(=O)c1ccc(F)cc1` (configuration not stated), the inhibition is 1.56% (inactive). The figure for `CC(=O)Nc1ccccc1Sc1ccc2c3c(cccc13)C(=O)N(c1ccc(C)cc1)C2=O` is 0.24% (inactive); for `O=C(CCc1ccccc1)Nc1ccc(NC(=O)C2CC2)nc1` it is 8.07% (inactive); for `C[C@H](NC(=O)c1nc[nH]c1C(=O)N[C@@H](C)C(=O)OC(C)(C)C)C(=O)OC(C)(C)C` it is 0.74% (inactive). The figure for `Nc1ccc2nc3c(=O)[nH]c(=S)[nH]c3nc2c1` is 172% (active); for `COC(=O)c1sccc1NN1C(=O)c2ccccc2C1=O` it is 4.27% (inactive); for `CCN1/C(=C\c2ccc3ccccc3[n+]2CC)Sc2cc(C)ccc21` it is 61.6% (active). For the compound `O=C(CSc1ccc2nnc(-c3ccccc3)n2n1)N1CCCc2ccccc21`, the inhibition is -1.09% (inactive).
